Results reported in the supplement of paper PMC11732987, “Enantioselective OTUD7B fragment discovery through chemoproteomics screening and high-throughput optimisation” (Communications Chemistry, 2025).

How the values were obtained:
Assay in all cases: log2 ratio of Biotin-Ahx-Ub-VS probe labelling (fragment/DMSO); higher = less target engagement (more negative = stronger competition), active = hit call of the paper (q ≤ 0.05, log2 ratio ≤ -1)
Settings in all cases: compound concentration: 200 uM; treatment time: 3 h
USP34 = USP34 (UniProt Q70CQ2)
Sequence of USP34 (Q70CQ2 whole entry, the tested form may be a part): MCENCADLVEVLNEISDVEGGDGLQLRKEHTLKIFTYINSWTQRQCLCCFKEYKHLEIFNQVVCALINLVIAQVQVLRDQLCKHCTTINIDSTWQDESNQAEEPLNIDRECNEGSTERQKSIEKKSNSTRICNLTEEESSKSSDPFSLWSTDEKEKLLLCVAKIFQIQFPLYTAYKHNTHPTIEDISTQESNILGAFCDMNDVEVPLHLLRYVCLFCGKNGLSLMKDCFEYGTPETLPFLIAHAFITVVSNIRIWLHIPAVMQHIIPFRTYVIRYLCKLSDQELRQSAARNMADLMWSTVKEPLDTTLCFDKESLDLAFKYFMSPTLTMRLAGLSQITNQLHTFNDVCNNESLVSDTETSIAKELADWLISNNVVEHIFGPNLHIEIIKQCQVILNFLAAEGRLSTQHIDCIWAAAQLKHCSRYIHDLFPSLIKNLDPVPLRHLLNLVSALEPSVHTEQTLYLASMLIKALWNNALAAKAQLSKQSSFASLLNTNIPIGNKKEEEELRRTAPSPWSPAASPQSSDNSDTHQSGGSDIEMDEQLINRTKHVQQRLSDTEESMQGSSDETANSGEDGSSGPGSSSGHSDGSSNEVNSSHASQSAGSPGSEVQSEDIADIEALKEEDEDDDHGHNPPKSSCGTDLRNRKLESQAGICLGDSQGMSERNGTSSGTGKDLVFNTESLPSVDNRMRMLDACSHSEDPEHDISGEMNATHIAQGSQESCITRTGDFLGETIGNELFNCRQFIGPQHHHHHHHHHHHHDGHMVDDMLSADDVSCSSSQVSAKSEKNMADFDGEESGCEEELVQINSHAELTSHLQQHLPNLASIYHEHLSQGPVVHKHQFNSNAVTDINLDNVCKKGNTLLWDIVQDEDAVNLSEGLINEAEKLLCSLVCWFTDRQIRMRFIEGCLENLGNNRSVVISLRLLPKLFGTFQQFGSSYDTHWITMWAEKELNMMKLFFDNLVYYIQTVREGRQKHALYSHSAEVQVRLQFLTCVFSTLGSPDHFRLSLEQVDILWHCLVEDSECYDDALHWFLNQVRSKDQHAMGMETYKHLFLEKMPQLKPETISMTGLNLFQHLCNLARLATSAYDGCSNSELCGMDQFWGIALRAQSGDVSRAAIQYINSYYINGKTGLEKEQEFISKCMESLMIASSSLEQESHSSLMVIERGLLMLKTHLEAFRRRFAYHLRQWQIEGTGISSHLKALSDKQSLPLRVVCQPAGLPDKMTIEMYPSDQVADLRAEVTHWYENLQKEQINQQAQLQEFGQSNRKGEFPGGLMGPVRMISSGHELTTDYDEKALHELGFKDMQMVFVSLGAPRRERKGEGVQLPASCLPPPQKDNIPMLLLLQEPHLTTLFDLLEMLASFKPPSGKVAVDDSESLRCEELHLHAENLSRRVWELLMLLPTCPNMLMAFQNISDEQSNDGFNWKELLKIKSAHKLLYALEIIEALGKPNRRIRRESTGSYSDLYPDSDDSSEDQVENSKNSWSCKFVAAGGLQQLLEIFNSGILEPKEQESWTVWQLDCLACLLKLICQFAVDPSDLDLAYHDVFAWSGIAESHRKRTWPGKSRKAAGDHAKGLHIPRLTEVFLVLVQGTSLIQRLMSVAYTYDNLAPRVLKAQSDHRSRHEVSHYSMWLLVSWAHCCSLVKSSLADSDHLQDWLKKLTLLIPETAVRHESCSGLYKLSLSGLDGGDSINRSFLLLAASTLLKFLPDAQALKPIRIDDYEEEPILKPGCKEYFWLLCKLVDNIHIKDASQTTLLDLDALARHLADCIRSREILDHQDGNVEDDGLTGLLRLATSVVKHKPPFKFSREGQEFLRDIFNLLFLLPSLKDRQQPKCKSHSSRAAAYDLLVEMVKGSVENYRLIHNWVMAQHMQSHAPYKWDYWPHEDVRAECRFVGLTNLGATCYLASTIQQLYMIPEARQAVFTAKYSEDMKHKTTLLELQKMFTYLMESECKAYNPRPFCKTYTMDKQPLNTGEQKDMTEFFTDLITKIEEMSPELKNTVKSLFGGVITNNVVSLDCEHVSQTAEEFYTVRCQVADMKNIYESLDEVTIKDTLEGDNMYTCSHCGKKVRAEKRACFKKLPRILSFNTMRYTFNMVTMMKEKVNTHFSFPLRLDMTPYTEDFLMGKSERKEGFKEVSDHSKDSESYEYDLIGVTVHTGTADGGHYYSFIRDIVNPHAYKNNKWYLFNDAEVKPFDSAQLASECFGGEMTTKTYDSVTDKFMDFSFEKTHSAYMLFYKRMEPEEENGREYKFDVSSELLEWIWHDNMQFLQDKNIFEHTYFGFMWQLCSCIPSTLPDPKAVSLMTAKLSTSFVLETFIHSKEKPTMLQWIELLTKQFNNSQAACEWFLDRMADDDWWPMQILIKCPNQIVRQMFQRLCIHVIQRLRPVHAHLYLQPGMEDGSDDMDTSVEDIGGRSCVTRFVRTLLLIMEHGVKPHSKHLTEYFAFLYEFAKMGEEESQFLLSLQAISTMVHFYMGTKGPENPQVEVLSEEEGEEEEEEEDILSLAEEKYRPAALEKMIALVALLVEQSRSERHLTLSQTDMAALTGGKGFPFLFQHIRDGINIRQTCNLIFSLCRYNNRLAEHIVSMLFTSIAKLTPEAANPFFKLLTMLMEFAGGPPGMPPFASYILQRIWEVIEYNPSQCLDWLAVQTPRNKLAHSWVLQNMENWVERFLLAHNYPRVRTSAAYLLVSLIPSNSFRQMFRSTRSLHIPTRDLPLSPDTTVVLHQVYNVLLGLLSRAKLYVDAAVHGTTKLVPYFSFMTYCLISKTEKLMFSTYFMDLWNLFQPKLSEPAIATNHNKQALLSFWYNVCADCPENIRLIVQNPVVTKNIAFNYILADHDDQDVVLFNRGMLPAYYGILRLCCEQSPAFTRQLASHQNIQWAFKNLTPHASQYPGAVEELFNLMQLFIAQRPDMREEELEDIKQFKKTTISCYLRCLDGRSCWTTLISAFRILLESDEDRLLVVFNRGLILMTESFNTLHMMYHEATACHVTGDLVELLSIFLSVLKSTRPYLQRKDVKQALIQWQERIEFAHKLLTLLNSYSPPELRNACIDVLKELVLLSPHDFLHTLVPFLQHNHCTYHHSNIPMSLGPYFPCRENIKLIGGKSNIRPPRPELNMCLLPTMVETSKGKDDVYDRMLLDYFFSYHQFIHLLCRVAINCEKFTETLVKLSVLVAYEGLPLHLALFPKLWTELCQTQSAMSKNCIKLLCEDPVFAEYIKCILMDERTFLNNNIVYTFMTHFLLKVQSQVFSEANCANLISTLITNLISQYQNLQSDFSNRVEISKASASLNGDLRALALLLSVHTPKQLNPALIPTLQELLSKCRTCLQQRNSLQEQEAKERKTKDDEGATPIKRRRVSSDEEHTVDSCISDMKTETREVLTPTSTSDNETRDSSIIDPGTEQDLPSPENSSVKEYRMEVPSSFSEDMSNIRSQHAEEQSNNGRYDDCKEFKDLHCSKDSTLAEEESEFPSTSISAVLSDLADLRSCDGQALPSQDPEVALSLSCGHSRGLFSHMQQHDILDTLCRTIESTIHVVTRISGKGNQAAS
Outline: (§1)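 HEK293T lysate (495 µg per sample, in Tris/CHAPS/IGEPAL buffer with protease inhibitors) was treated in triplicate with fragment at 200 µM or with DMSO for 3 h. It was then treated with Biotin-Ahx-Ub-VS (0.5 µM final) for 1 h. Labelled DUBs were NeutrAvidin-enriched, digested with LysC and trypsin, and run by diaPASEF LC-MS/MS. Spectronaut label-free quantities were global-median-normalised. Values are average log2 ratios fragment/DMSO by unpaired t-test, using proteins with ≥2 unique peptides.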

USP36 = molecular target: T1, USP36 (UniProt Q9P275)
T1 sequence (whole entry): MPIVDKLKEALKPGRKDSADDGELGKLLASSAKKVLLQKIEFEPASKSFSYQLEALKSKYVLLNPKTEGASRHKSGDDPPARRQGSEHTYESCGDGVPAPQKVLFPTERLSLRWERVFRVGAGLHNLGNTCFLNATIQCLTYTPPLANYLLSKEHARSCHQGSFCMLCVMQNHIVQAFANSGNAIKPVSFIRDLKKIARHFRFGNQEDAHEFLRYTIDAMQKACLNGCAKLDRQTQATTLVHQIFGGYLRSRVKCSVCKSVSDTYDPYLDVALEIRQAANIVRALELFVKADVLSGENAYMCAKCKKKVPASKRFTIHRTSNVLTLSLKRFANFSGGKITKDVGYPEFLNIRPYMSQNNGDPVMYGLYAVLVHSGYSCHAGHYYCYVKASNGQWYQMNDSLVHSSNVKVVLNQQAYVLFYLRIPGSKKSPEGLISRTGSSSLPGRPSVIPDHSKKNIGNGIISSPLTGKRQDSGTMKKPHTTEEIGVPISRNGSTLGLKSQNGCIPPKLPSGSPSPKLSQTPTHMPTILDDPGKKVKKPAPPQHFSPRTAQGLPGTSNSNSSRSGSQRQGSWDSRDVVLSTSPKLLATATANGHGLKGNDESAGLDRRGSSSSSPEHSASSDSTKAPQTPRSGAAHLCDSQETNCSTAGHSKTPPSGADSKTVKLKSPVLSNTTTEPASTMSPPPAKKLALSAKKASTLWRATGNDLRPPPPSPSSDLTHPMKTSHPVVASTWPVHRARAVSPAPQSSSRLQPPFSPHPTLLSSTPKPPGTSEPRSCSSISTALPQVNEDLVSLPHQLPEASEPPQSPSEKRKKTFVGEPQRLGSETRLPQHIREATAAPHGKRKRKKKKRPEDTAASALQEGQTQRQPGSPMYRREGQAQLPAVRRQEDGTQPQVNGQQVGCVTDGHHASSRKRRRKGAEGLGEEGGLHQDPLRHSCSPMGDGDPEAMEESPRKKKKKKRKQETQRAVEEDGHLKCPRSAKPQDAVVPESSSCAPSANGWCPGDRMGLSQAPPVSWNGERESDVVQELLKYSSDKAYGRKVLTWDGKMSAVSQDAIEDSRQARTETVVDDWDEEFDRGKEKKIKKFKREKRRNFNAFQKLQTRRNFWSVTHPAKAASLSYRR
Outline: as §1

USP38 = molecular target: T2, USP38 (UniProt Q8NB14)
T2 sequence (whole entry): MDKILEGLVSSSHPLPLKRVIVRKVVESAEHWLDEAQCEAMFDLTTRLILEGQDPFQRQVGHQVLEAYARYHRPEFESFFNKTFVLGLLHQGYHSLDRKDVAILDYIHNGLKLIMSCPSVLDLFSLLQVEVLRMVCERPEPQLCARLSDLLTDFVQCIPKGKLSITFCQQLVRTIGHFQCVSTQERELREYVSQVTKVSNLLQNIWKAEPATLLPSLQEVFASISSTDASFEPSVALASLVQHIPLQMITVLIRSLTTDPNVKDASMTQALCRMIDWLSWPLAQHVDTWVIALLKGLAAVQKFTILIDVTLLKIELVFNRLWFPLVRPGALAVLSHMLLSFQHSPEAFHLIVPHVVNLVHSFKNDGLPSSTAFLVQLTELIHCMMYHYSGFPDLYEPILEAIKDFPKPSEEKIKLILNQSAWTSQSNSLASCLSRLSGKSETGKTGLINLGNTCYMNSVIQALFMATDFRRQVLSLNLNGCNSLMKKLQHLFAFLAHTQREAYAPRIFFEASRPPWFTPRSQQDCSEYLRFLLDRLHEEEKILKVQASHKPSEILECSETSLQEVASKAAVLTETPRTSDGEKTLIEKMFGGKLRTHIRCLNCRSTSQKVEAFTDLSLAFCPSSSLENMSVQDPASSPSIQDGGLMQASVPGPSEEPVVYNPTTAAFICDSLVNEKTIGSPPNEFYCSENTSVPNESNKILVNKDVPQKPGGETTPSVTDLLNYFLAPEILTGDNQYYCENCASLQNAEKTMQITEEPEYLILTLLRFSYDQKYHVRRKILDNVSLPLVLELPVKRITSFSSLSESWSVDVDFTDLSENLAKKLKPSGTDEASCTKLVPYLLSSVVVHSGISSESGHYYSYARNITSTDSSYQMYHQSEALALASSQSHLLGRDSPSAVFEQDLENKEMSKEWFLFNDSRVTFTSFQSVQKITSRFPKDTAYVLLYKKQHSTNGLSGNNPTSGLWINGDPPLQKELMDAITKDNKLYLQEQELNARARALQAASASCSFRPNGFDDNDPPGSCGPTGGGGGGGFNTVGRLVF
Outline: as §1

USP39 = molecular target: T3, USP39 (UniProt Q53GS9)
T3 sequence (whole entry): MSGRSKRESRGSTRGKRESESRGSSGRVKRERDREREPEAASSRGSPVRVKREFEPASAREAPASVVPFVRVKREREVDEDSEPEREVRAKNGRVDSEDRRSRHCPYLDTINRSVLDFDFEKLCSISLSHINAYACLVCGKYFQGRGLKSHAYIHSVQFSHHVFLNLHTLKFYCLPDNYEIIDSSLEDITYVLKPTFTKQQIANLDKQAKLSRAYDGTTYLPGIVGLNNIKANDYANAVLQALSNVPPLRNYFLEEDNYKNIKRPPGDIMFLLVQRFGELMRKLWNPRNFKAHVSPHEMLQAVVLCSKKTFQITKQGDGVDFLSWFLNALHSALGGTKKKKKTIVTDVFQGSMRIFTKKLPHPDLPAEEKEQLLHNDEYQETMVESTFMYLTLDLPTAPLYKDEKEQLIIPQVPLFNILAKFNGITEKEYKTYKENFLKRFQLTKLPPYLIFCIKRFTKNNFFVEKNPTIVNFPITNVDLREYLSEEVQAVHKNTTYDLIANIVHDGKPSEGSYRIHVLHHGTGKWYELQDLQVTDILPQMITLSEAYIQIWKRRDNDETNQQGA
Outline: as §1

USP4 = molecular target: T4, USP4 (UniProt Q13107)
T4 sequence (whole entry): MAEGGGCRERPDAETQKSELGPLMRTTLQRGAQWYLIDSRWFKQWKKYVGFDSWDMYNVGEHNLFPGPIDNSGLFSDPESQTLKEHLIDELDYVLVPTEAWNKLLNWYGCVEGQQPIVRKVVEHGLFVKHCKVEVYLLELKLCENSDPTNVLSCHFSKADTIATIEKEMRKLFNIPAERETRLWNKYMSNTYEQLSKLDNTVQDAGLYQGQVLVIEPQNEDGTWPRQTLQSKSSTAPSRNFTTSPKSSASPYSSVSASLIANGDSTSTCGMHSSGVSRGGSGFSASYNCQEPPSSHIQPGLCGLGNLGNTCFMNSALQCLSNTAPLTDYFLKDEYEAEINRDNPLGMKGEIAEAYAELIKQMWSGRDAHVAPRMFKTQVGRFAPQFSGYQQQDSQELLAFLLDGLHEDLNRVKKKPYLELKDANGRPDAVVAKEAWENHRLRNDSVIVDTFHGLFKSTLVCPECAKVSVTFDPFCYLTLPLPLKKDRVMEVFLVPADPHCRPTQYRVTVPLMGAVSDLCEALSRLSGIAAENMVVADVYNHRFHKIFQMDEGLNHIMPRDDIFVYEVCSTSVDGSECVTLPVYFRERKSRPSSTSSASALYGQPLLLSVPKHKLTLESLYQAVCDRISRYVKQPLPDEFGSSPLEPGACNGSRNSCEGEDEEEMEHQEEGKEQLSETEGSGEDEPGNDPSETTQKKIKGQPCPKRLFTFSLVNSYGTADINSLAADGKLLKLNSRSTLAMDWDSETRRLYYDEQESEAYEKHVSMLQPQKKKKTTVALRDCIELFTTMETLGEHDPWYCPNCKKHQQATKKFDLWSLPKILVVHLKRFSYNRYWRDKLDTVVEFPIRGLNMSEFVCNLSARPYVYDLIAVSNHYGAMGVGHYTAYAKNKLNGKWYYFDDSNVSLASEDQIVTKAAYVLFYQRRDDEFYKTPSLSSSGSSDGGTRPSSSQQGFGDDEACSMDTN
Outline: as §1

Measured: log2 ratio of Biotin-Ahx-Ub-VS probe labelling

O=C(CCl)N1CCC(C(=O)N2CCCC2)CC1
inactive: USP34 -0.0649 | USP36 -0.172 | USP38 -0.135 | USP39 -0.453 | USP4 -0.208
